Values without a mark were called inactive.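 How the source made its calls: active means GFP response above 150% of the DMSO level; inconclusive means fewer than 70 events counted for a yeast strain; inactive means the rest.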
Experiment: yeast AGP1-GFP fluorescence change, single-dose – cell-based, flow cytometry, S. cerevisiae, cherry picks, confirmation (AID 2273);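 further: median GFP channel fluorescence over the whole cell population gate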
Settings: S. cerevisiae AGP1-GFP strain, 3 h, at 10 µM

SMILES	GFP response, % of DMSO [%]
O=c1[nH]c(=O)n([C@H]2C[C@H](O)[C@@H](CO)O2)cc1F	102
Nc1nc2c(ncn2COCCO)c(=O)[nH]1	102
CC(=O)[C@@]1(O)CC[C@H]2[C@@H]3CCC4=CC(=O)CC[C@]4(C)[C@H]3CC[C@@]21C	96.5
C[C@]12CCC(=O)C=C1CC[C@@H]1[C@@H]2C(=O)C[C@@]2(C)[C@H]1CC[C@]2(O)C(=O)CO	104
O=C(COc1ccccc1[N+](=O)[O-])Nc1ccc(NC(=O)c2cc3ccccc3o2)cc1	99.8
O=c1[nH]c(CN2CCCCC2)nc2c1C1(CCCCC1)Cc1ccccc1-2	99.2
O=C1CC(Sc2ncccn2)C(=O)N1c1ccccc1C(F)(F)F (configuration not stated)	98.9

Reference: PubChem BioAssay
